PubChem BioAssay (NCI)
Values joined by “and” are separate entries in the source; they are usually repeats but may differ in a detail not shown here. Equal entries are not always repeated. About 83,000 compounds went through this panel and 20% of them were active in at least one assay; those are over-represented in the sample as a whole.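 The test compound was applied at a single concentration to cells in 96-well plates for 48 hours, and percent growth was recorded.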 A number with no mark means an inactive call. Active and inactive are the calls of the source.

tested on: MDA-MB-468 breast; experiment: NCI-60 one-dose screen, 48 h (100 = growth as untreated, 0 = no growth, -100 = all killed); settings: 10 µM unless noted
Method: Growth inhibition of the MDA-MB-468 human Breast tumor cell line is measured as a screen for anti-cancer activity. Cells are grown in 96 well plates and exposed to the test compound for 48 hours. Compounds are tested at a single concentration, which is 10^-5 M for most compounds. The reported endpoint is percent growth (GI% or GIPRCNT), where numbers from 0 - 100% represent growth inhibition, and numbers from -100% - 0 represent cell death. For example, a value of 40 represents 60% growth inhibition. A value of 0 means no net growth occurred over the course of the experiment. A value of -40 indicates 40% of cells at the beginning of the experiment died by the end of the experiment. A value of -100 means all cells are dead at the end of the experiment.
NCI-60 Human Tumor Cell Lines Screen was performed using the standard one-dose NCI protocol, which is described in more detail at https://dtp.cancer.gov/discovery_development/nci-60/default.htm.
Compounds with GIPRCNT values below 10 were considered active. Activity score was based on GIPRCNT using the following formula: […]
Score is 0 for GIPRCNT values of 100 or above, 50 for GIPRCNT values of 0, and 100 for GIPRCNT values of -100.

SMILES | growth
CCOC(=O)Nc1ccc2c(c1)/C(=N\NC(N)=S)c1ccccc1-2 | 55.3% and 75.3%
C[C@H](CCC(=O)NCc1ccc(C(=O)Nc2ccccc2N)cc1)[C@H]1CC[C@H]2[C@@H]3[C@@H](O)C[C@@H]4C[C@H](O)CC[C@]4(C)[C@H]3CC[C@]12C | 71.2%
Cc1nn(-c2cc(=O)[nH]c3ccc(Cl)cc23)c(N)c1C#N | 111%
CC(=O)Nc1ccc(O)c(C)c1 | 111%
Nc1c(C(=O)Nc2ccccc2)sc2nc3c(cc12)CN(CCc1ccccc1)CC3 | 107%
CCN1C(=O)N(CC)C2C1NC(=S)N2/N=C/C=C/c1ccccc1 (stereo not given) | 3.7% (active)
Cc1nn(-c2ccccc2)cc1/C=N/Nc1nc(Nc2ccccc2)nc(Nc2ccc(S(N)(=O)=O)cc2)n1 | -37.1% (active)
COc1ccc(-c2nc3sccn3c2-c2ccnc(NCCCNS(=O)(=O)c3ccc(C)cc3)n2)cc1 | 37.9%
c1ccc(CNc2ncnc3ccc(-c4cnc5[nH]ncc5c4)cc23)cc1 | 50.7%
CS(=O)(=O)c1nccc(-c2c(-c3cccc(O)c3)nc3sccn23)n1 | 60.1%
Cc1cc(N2CCN(CC(=O)Nc3ccc4c(ccn4C)c3)CC2)nc(N2CCCCCC2)n1 | 65.1%
COc1cc(/C=C/C(=O)c2ccc(NC(=O)CSc3nnc(-c4cc(-c5ccccc5)nc5ccccc45)n3-c3ccccc3)cc2)cc(OC)c1OC | 81.5%
O=c1[nH]c(=O)c2[nH]c(=O)[nH]c2[nH]1 | 85.6%
Cn1c(SCC(=O)c2ccco2)nc2ccccc2c1=O | 5.9% (active)
COc1ccc(/C=C/c2nc(Nc3ccc(Cl)cc3)c3ccccc3n2)cc1 | 28.1%
CS(=O)(=O)c1ccc(/C=C\C(=O)O)cc1 | 93.6%
N=C(N)c1ccc(-c2ccc(-c3ccccc3)s2)nc1 | 41.7%
COc1cccc(-c2nn(-c3ccccc3)cc2-c2ccnc(NCCNS(=O)(=O)c3ccccc3)c2)c1 | 14.5%
NC(N)=Nc1ccc(Oc2cccc(Nc3ccc(Cl)cc3)c2)cn1 | -27.9% (active)
CCC(=O)c1cc([N+](=O)[O-])c(Br)s1 | 74.6%

SMILES | growth
COc1ccc(/C=C/C(=O)c2nnn(-c3ccc(Br)cc3)c2C)cc1OC | 46.9%
C=CC(=O)N1CCC[C@@H](n2nc(-c3ccc(Oc4ccccc4)cc3)c3c(N)ncnc32)C1 | -17.5% (active)
O=C1Nc2ccc3c(c2/C1=C\c1cc2c(cc1Br)OCO2)OCO3 | -11.9% (active)
COC(=S)SCN(CSC(=S)OC)c1ccc(Cl)cc1 | 95.1%
Brc1ccc(-c2nn(-c3ccccc3)cc2-c2nn[nH]n2)s1 | 98.8%
COc1c(N2CC3CCCNC3C2)c(F)cc2c(=O)c(C(=O)N/N=C/c3ccccc3)cn(C3CC3)c12 (stereo not given) | 83.7%
CN1CCN(CCOc2ccc(-c3cnc4c(-c5ccccc5F)cnn4c3)cc2)CC1 | 45.6%
N#Cc1c(-c2ccc(F)cc2)cc(-c2c[nH]c3ccccc23)nc1-c1c[nH]c2ccccc12 | 99.3%
CNC(=O)c1cc(Oc2ccc(NC(=O)Nc3ccc(Cl)c(C(F)(F)F)c3)c(F)c2)ccn1 | -49.1% (active)
COc1c(C(NC(=O)c2ccccc2)c2sccc2C)cc(Cl)c2cccnc12 (stereo not given) | 102%
CC(C)[C@@H](C)/C=C/[C@@H](C)[C@H]1CCC2=C3C=CC4=CC(=O)CC[C@]4(C)[C@H]3CC[C@@]21C | 97.3%
CCOC(=O)c1cn2ncnc(Oc3ccc(NC(=O)NCCN4CCN(C)CC4)c(Cl)c3)c2c1C | 45.4%
COc1cc(/C=C2\CN(C(=O)CCN3CCC(=NO)CC3)C/C(=C\c3cc(OC)c(OC)c(OC)c3)C2=O)cc(OC)c1OC | -41.2% (active)
COc1cccc(/C=C2\C=C(c3ccccc3)N(Cc3ccccc3)C2=O)c1 | 45.3%
OCCn1cccn1 | 103%
COc1cc(O)c2c(c1)/C=C/C[C@H](O)[C@H](O)C(=O)/C=C\C[C@H](C)OC2=O | -24.3% (active)
COC(=O)c1nc(-c2ccc(C)cc2)oc1N1CCOCC1 | 82.1%
O=C1C(=O)c2c(nc3ccc(C(F)(F)F)cn23)-c2ccccc21 | -65.9% (active)
CC(C)C[C@H](NC(=O)[C@@H](Cc1ccccc1)n1ccc(Nc2ccccc2)cc1=O)B(O)O | -19.8% (active)
O=C1C(Cl)=C(Nc2ccc3c(c2NC2=C(Cl)C(=O)c4ccccc4C2=O)C(=O)c2ccccc2C3=O)C(=O)c2ccccc21 | 5.98% (active)
